# Assay outcomes from PubChem BioAssay.
# PREPL inh: PREPL enzyme inhibitors, primary screen, biochemical, fluorescence polarization; hit rate 0.68% among 320,000; recombinant PREPL, fluorescence polarization activity-based probe; inhibition, % at 5.96 µM;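 note: 0% = enzyme with DMSO and 100% = wells lacking enzyme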
# PP5 inh: PP5 phosphatase inhibitors, primary screen, biochemical, fluorescence. inhibition, % at 6.7 µM. purified PP5c, OMFP substrate fluorescence. hit rate 0.18% among 320,000;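 active = inhibition above the campaign's mean inhibition across all tested compounds plus 3 SD, cut at about 9.5% in these data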;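 note: 0% = DMSO only and 100% = 100 µM cantharidin control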
# Target sequence (P53041 whole entry, looked up): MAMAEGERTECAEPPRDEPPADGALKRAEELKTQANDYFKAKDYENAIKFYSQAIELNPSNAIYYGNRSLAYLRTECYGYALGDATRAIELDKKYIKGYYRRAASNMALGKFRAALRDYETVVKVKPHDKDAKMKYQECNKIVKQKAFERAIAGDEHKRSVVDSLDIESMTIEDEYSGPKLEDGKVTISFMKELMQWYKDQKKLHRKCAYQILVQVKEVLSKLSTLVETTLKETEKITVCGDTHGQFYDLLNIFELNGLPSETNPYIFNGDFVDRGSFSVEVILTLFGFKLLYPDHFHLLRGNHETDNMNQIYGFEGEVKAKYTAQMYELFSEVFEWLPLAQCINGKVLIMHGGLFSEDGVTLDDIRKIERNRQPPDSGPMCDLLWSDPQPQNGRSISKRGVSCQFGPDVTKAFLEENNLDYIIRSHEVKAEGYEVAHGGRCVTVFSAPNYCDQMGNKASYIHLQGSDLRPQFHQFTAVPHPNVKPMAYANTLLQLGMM
# NadD inh: inhibitors of S. aureus NadD, primary screen, biochemical, colorimetric, uHTS. AID 602399, 2012. hit rate 0.78% among 360,000. Nicotinate-nucleotide adenylyltransferase NadD (Staphylococcus aureus N315). inhibition, % at 20 µM. purified NadD enzyme, colorimetric absorbance read-out; in the data active = inhibition above about 26%
# Rpn11 block: Rpn11 (PSMD14) deubiquitinase inhibitors, primary screen, biochemical, fluorescence polarization, uHTS | 26S proteasome non-ATPase regulatory subunit 14 (Homo sapiens), O00487 | human 26S proteasome, Ub4-pepOG fluorescence polarization; 20S core pre-blocked with epoxomicin | inhibition, % at 20 µM | hit rate 0.59% among 360,000;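 active = inhibition at 20 µM, scaled to each plate's controls, above about 33%, limit read from the data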
# PP1 counter: PP1-alpha phosphatase inhibitors, primary screen, counter-screen for PP5 inhibitor project, biochemical, fluorescence, OMFP substrate, single point; Serine/threonine-protein phosphatase PP1-alpha catalytic subunit (Homo sapiens), P62136; purified PP1alpha; inhibition, % at 6.7 µM; hit rate 0.9% among 320,000; AID 2235, 2010;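 active = inhibition above the mean inhibition of all tested compounds plus 3 SD, computed separately for each screening campaign, cut at about 15% in these data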
# PP1 confirm: PP1 phosphatase inhibitors, confirmation, biochemical, fluorescence, OMFP substrate, triplicate; inhibition, % at 6.7 µM; purified PP1alpha; AID 2358, 2010; hit rate 52% among 1,900; shares compounds with PP1 counter;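 active = mean PP1 inhibition above a set limit taken from the earlier primary screen, cut at about 15% in these data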
# PP5 inh counter: PP5 phosphatase inhibition by PP1 hits, confirmation, counter-screen for PP1 inhibitor project, biochemical, fluorescence, triplicate; shares compounds with PP1 counter; purified PP5c, OMFP fluorescence; inhibition, % at 6.7 µM; hit rate 4% among 1,900; AID 2360, 2010;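 active = mean PP5 inhibition over triplicate wells above about 9.5% taken from the earlier PP1 screen, limit read from the data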
# PREPL confirm: human PREPL enzyme inhibitors, confirmation, biochemical, fluorescence polarization; inhibition, % at 5.96 µM; shares compounds with PREPL inh; recombinant PREPL, fluorescence polarization activity probe; hit rate 67% among 2,000; AID 2803, 2010;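 note: 0% = protein with DMSO and 100% = wells lacking protein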
# Active calls of the source: *; nt = no result shown. Compounds with a hit are over-represented: about 2.4% of the library has one in this group of screens. Cut-off read from the data, not from the text of the source, unless noted: active = inhibition above about 43%; inactive = the rest.
SMILES,PREPL inh,PP5 inh,NadD inh,Rpn11 block,PP1 counter,PP1 confirm,PP5 inh counter,others
C#CCOCCOCCOCCNc1nc(N2CCN(C(=O)CCCCCCCCCCNC(=O)[C@H](CCCCN)n3cc(CCO)nn3)CC2)nc(N2CCN(C(=O)CCCCCCCCCCNC(=O)[C@H](CCCN=C(N)N)n3cc(C[C@@H](C)CC)nn3)CC2)n1,56*,5,44*,77*,45*,44*,2,PREPL confirm=57*
C=C(C)Cn1c2ccc(NC(=O)NCCc3ccccc3)cc2c(=O)n1C,nt,nt,1,6,nt,nt,nt,
CC(=O)Nc1ccc(-c2ccnc3c2CC(C)(C(=O)NCc2ccco2)O3)cc1 (centres undefined),nt,nt,4,1,nt,nt,nt,
O=C(O)c1ccc(Cl)c2c1C1C=CCC1C(c1ccccn1)N2 (centres undefined),3,-2,nt,nt,5,nt,nt,
O=C(CC1OC(=O)c2ccccc21)Nc1ccc(Cl)c(S(=O)(=O)N2CCCCC2)c1 (centres undefined),-3,1,-8,3,-6,nt,nt,
CCN(CC)CCCCCCCCOC(=O)c1cc(OC)c(OC)c(OC)c1,-11,4,-3,-3,4,nt,nt,
COc1ccccc1C(=O)Nc1ccc2oc(-c3ccc(F)cc3)nc2c1,0,-1,-10,-1,19*,12,-7,
COc1ccc(C)cc1NC(=O)c1cc2c(s1)CCC2,-5,1,-3,2,18*,-1,-2,
CCN(CC)c1ccc(-c2nn3c(-c4n[nH]c5c4CCC5)nnc3s2)cc1,79*,4,54*,37,22*,31*,1,PREPL confirm=68*
O=C(/C=C/c1ccccc1)NCCc1ccccc1,-1,0,2,-16,35*,-1,-5,
C/C(=N\NC(=O)c1ccco1)c1ccc(NC(=O)C(F)(F)F)cc1,nt,nt,-1,2,nt,nt,nt,
Cc1c(N=C/C=C2\N(C)c3ccccc3C2(C)C)c(=O)n(-c2ccccc2)n1C,9,1,-5,4,-4,nt,nt,
O=C1NC(=S)S/C1=C/c1ccc(N2CCOCC2)o1,2,3,3,nt,3,nt,nt,
Cc1ccc(NC(=O)CN2C(=O)S/C(=C/c3ccc(-c4cccc(C(=O)O)c4)o3)C2=O)cc1,nt,nt,21,nt,nt,nt,nt,
CCCN(CC(=O)Nc1ccccc1C)C(=O)CCCNC(=O)c1ccc(Cl)cc1,nt,nt,-1,-3,nt,nt,nt,
COc1cccc2cc(C(=O)C3=C(O)C(=O)N(CCN4CCOCC4)C3c3ccc(C(C)(C)C)cc3)oc12 (centres undefined),53*,4,22,8,21*,27*,1,PREPL confirm=56*
CCCOc1ccc(C(=O)Nc2ccc(N3CCN(C(C)=O)CC3)cc2)cc1,4,-3,1,4,-3,nt,nt,
Cc1ccn2c(Nc3ccccc3C)c(-c3ccccn3)nc2c1,52*,4,-3,14,32*,39*,3,PREPL confirm=41
CS(=O)(=O)N1CCN(c2ccc([N+](=O)[O-])c(NCc3ccccc3)c2)CC1,4,5,-3,-10,3,nt,nt,
COc1ccc(/C=C/C=N/NC(=O)COc2ccc(OC)cc2)cc1,0,1,0,-7,1,nt,nt,
COC(=O)CCC(=O)OC1(C)C(=O)C2=CN(C3CCCC3)C(c3ccc(OC)cc3)=CC2=C(Br)C1=O (centres undefined),54*,9.7*,10,-11,17*,15,35*,PREPL confirm=41
O=C1CCCC2=C1C(c1ccc(Br)cc1)c1c([nH]c(=S)[nH]c1=O)N2 (centres undefined),5,0,6,4,7,nt,nt,
COc1ccc(Cl)cc1NC(=O)c1nnn(CC(=O)Nc2ccc3c(c2)OCO3)c1N,-9,2,15,-8,25*,26*,-5,
Cc1ccn2c(Nc3ccccc3)c(-c3ccccn3)nc2c1,67*,2,-2,10,31*,33*,-1,PREPL confirm=63*
O=C(NCCC1CCCCN1S(=O)(=O)c1ccc(F)cc1)C(=O)NCC1CCCO1 (centres undefined),6,-2,-2,-4,-2,nt,nt,
SMILES,PREPL inh,PP5 inh,NadD inh,Rpn11 block,PP1 counter,PP1 confirm,PP5 inh counter,others
CC1=NN(c2ccc(C(=O)O)cc2)C(=O)/C1=C\c1ccc(OC(=O)c2cccs2)cc1,45*,2,11,6,29*,18*,-1,PREPL confirm=62*
CN(Cc1ccccc1)S(=O)(=O)c1ccc(C(=O)Nc2nnc(C3CC3)o2)cc1,2,2,16,1,36*,31*,0,
CCN1CCN(S(=O)(=O)c2ccc(Cl)c(C(=O)Nc3ccccc3N3CCCCC3)c2)CC1,20,0,-11,-1,23*,-1,-1,
COc1ccc(-c2cccc(C3CC=CC4C3C(=O)N(Cc3ccccc3)C4c3ccc(OC)c(Cl)c3)c2)cc1 (centres undefined),-7,0,19,10,10,nt,nt,
CC(NC(=O)C1CC1)C(c1cccs1)N1CCN(c2ccccc2)CC1 (centres undefined),13,0,2,-1,47*,-3,-5,
CCOC(=O)C1(C)C=C(Nc2ccccc2)C(=O)N1c1ccccc1 (centres undefined),-6,1,-6,3,29*,1,-2,
Cc1cc2cc3c(cc2nc1SCC(=O)N1c2ccccc2CC1C)OCO3 (centres undefined),-13,1,16,2,5,nt,nt,
O=C(O)C1Nc2c(O)cc(Cl)c([N+](=O)[O-])c2C2C=CCC12 (centres undefined),94*,1,63*,30,42*,6,-3,PREPL confirm=22
CC(C)C(NC(=O)COc1ccc2ccccc2c1)C(=O)N/N=C/C=C/c1ccccc1 (centres undefined),4,8,16,-1,-1,nt,nt,
CC(C)CN(C(=O)C1=COCCO1)c1c(N)n(Cc2ccccc2)c(=O)[nH]c1=O,nt,nt,2,7,nt,nt,nt,
Cc1ccccc1Cn1c(C(=O)OC(C)C)cc2c1ccn2C,-1,1,-5,0,0,nt,nt,
C#CCOCCOCCOCCNc1nc(N2CCN(C(=O)[C@H](Cc3cc4ccccc4[nH]3)n3cc([C@@H](N)C(C)CC)nn3)CC2)nc(N2CCN(C(=O)[C@H](Cc3cc4ccccc4[nH]3)n3cc([C@@H](N)Cc4ccc(O)cc4)nn3)CC2)n1 (some centres undefined),58*,8,nt,nt,84*,78*,5,PREPL confirm=57*
